Source: the supplement of paper PMC10849652
Of roughly 8,800 targets only a part is listed; those with a hit were picked by preference. About 0.5% of all pairs of compound and target were hits. A number with no mark means an inactive call.

Experiments:
Assay in all cases: log2 fold change, soluble protein after heating vs DMSO (PISA); higher = thermal stabilisation; K562 lysate, 10 uM; active = over 0.2 and 3.5 SD of the protein, either way, in both replicates (recomputed)
[1] = compound: C1=CC=C(C=C1)[C@H](COC2=CC3=C(C=C2)NC(=O)N3)NC(=O)C4=CC=CN(C4=O)CC5=CC(=C(C=C5)F)F
Procedure, shortened: (§1)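 Quantification was by TMTpro 16plex LC-MS/MS with equalised channel sums, applied to the supernatant after 21,000xg for 90 min. Samples were crude K562 extract at 1 mg/mL protein in PBS pH 7.4 with 1 mM MgCl2, treated with 10 μM compound for 30 min, heated for 3 min across 48°C-58°C, pooled and brought to 0.5% NP-40 at 4°C. Values are log-two fold changes in thermal stability relative to solvent controls, from duplicates.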

[2] = compound: CC1=C(SC2=C1C(=N[C@H](C3=NN=C(N32)C)CC(=O)N)C4=CC=C(C=C4)Cl)C
Procedure, shortened: as §1

[3] = compound: CC1=C2C(=CC=C1)N=C(N(C2=O)C3=CC=CC=C3C)CN4C=NC5=C(N=CN=C54)N
Procedure, shortened: as §1

[4] = compound: Cc1sc2c(c1C)C(c1ccc(Cl)cc1)=N[C@@H](CC(=O)OC(C)(C)C)c1nnc(C)n1-2
Procedure, shortened: as §1

[5] = compound: c1ccc([C@@H]2C[C@H]2NC2CCNCC2)cc1
Procedure, shortened: as §1

UniProt P15735, sequence (P15735 whole entry, looked up): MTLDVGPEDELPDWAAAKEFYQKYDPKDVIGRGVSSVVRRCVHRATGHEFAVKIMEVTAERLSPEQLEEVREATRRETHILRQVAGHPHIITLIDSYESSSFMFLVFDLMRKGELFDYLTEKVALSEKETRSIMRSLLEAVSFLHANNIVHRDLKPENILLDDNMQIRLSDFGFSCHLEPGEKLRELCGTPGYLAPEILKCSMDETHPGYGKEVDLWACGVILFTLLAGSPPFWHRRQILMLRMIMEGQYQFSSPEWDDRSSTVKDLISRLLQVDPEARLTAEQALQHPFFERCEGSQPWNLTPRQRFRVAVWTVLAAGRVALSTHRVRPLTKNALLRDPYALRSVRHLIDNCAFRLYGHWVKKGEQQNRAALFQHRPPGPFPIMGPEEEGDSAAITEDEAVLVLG
UniProt Q13356, sequence (Q13356 whole entry, looked up): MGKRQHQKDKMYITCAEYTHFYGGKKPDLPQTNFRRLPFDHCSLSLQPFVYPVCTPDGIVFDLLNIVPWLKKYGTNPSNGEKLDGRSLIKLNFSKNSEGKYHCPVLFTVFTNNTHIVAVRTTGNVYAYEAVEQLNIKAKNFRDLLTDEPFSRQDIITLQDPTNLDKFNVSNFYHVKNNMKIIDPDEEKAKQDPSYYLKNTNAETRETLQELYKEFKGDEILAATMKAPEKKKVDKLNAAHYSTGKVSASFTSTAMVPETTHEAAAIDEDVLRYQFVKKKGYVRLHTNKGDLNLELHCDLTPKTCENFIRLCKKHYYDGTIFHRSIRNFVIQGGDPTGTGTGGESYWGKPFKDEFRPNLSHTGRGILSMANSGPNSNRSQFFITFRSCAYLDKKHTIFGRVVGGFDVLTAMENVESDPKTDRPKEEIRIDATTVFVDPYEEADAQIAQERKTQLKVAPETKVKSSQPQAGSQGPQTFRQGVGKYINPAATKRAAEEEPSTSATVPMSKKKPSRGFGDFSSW
UniProt Q9UHX1, sequence (Q9UHX1 whole entry, looked up): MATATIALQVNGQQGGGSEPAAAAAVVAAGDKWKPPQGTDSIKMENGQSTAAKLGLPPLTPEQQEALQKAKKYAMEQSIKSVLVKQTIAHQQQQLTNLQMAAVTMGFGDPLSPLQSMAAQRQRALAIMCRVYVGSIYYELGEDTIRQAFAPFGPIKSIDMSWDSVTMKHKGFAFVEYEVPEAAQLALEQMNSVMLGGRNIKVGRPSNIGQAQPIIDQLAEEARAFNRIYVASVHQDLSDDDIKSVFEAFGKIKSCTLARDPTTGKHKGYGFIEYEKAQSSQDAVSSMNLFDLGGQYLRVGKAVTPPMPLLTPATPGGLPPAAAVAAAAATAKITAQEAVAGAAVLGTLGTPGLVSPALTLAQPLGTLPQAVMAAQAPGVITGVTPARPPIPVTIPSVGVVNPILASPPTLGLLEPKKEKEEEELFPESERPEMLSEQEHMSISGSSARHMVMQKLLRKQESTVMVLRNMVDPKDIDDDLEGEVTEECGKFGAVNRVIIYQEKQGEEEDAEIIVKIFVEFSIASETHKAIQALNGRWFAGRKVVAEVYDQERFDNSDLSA
UniProt Q16512, sequence (Q16512 whole entry, looked up): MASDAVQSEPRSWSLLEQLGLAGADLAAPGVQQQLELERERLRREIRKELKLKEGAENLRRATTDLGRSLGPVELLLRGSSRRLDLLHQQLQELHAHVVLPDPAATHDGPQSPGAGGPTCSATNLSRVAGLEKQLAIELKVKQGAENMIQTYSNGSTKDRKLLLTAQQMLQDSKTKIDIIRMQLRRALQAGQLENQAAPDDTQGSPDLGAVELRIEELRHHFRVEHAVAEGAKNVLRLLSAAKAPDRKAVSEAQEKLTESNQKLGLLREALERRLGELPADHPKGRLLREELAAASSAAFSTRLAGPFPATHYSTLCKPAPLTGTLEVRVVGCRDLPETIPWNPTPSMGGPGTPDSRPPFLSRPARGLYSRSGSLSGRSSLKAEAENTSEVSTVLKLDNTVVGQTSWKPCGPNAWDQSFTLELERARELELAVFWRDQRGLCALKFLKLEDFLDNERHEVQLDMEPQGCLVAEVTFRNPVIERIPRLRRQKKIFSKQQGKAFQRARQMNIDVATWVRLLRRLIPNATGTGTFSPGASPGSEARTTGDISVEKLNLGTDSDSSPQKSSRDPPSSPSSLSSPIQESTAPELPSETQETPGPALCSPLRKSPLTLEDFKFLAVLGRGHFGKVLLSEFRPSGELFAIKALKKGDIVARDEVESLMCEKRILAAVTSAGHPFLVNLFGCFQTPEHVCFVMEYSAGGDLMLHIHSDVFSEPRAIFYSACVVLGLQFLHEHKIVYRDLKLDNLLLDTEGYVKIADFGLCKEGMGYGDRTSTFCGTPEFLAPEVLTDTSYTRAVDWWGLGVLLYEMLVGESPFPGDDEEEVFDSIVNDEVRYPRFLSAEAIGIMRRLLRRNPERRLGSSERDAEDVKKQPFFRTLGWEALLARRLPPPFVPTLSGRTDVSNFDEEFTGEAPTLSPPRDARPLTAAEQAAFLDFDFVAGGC
UniProt P0C869, sequence (P0C869 whole entry, looked up): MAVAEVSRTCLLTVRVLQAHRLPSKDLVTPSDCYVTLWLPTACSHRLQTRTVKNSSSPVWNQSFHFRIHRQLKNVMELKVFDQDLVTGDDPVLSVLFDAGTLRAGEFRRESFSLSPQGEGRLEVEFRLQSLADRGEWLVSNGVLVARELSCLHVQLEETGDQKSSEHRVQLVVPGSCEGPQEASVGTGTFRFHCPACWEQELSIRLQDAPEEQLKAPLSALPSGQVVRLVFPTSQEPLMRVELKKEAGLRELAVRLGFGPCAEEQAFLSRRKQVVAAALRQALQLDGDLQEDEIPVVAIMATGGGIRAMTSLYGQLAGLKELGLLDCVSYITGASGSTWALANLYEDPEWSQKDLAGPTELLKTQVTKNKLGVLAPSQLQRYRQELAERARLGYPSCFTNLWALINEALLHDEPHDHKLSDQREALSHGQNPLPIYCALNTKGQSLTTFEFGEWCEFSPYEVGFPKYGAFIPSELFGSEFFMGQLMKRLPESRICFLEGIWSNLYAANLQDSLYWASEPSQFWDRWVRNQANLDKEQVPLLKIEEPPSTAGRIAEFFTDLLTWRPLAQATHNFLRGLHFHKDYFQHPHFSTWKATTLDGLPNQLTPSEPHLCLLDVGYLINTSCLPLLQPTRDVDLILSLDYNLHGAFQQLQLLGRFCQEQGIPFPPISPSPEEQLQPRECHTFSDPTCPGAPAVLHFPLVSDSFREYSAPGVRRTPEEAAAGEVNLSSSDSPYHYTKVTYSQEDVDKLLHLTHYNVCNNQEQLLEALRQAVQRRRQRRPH
UniProt Q96LW4, sequence (Q96LW4 whole entry, looked up): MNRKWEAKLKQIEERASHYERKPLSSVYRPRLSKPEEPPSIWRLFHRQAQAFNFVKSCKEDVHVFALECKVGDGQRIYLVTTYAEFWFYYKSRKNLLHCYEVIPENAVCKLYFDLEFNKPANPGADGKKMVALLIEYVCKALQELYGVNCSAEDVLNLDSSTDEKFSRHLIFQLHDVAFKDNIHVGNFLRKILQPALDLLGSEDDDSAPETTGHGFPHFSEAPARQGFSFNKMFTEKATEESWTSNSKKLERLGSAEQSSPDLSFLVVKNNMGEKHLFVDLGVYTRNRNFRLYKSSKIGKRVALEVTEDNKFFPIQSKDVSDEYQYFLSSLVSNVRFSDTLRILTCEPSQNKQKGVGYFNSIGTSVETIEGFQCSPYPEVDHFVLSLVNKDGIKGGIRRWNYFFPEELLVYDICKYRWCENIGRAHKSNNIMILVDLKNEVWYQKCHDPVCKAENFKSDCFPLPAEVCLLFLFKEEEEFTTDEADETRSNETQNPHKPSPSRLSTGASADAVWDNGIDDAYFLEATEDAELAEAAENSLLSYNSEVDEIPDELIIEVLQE
UniProt Q6EEV4, sequence (Q6EEV4 whole entry, looked up): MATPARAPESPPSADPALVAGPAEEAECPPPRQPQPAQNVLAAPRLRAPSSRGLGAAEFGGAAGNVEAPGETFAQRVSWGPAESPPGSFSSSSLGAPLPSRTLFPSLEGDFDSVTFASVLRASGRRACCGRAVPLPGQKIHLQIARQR
UniProt Q13492, sequence (Q13492 whole entry, looked up): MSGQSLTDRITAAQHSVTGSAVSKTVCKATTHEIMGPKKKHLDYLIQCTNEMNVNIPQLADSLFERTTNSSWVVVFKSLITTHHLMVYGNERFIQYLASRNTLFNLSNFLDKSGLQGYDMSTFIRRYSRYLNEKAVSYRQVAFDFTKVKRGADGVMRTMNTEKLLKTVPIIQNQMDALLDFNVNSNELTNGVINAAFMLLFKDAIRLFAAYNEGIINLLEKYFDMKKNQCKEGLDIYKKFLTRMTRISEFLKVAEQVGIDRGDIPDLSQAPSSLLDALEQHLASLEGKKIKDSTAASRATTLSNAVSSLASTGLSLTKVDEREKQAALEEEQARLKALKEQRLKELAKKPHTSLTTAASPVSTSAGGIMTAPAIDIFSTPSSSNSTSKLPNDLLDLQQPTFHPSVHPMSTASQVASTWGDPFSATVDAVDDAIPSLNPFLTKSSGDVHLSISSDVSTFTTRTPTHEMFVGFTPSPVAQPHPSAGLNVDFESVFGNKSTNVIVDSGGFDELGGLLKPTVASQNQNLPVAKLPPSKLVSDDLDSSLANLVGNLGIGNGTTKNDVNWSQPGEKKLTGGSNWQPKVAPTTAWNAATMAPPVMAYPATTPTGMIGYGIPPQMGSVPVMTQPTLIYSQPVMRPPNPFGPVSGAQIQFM
UniProt Q969Q6, sequence (Q969Q6 whole entry, looked up): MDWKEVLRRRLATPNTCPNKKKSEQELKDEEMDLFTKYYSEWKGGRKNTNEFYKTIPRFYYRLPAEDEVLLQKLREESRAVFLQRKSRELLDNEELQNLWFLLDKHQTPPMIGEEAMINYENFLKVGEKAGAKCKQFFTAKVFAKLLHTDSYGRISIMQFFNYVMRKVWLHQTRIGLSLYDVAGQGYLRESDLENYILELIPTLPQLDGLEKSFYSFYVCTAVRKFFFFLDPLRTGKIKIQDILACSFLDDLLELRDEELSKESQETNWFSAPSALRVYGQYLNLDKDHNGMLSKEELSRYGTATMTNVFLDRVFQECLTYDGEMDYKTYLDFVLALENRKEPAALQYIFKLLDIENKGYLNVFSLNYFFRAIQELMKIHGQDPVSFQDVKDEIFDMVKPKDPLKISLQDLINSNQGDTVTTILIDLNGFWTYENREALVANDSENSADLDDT

| Target | log2 fold change [1] | log2 fold change [2] | log2 fold change [3] | log2 fold change [4] | log2 fold change [5] |
| --- | --- | --- | --- | --- | --- |
| PIM1 isoform 2 (UniProt P11309) | -0.115 | -0.046 | -0.127 | -0.025 | -0.191 |
| PTMA isoform 2 (UniProt P06454) | 0.098 | -0.016 |  |  |  |
| PPP2R3C (UniProt Q969Q6) | -0.044 | 0.006 | 0.042 | -0.052 | 0.059 |
| PLEKHA5 isoform 6 (UniProt Q9HAU0) | 0 | -0.112 | -0.06 | -0.013 | 0.045 |
| PRPF38A (UniProt Q8NAV1) | 0.034 | -0.055 | -0.08 | -0.024 | -0.133 |
| PGRMC1 (UniProt O00264) | 0.073 | -0.038 | 0.008 | -0.031 | -0.039 |
| PLEKHO2 (UniProt Q8TD55) | -0.158 | 0.077 | -0.076 | -0.107 | 0.043 |
| PLEKHF1 (UniProt Q96S99) | -0.019 | 0.034 | 0.029 | 0.01 | 0.014 |
| PEF1 (UniProt Q9UBV8) | 0.016 | -0.039 | 0.055 | 0.048 | -0.031 |
| PMS2 (UniProt P54278) | -0.021 | 0.005 | 0.024 | -0.031 | 0.039 |
| PDCD6IP isoform 2 (UniProt Q8WUM4) | -0.019 | -0.004 | 0.018 | 0.02 | 0.056 |
| PCBP2 (UniProt F8W0G4) | 0.16 | 0.052 | 0.043 | 0.103 |  |
| POLB (UniProt P06746) | -0.02 | -0.005 | 0.028 | 0.041 | 0.021 |
| PLA2G4B isoform 6 (UniProt P0C869) | -0.003 | 0.024 | -0.052 | 0.099 | -0.019 |
| PHC1 (UniProt P78364) | 0.025 | 0.001 | 0.041 | -0.049 |  |
| PPP1R12B isoform 6 (UniProt O60237) | 0.043 | 0.033 | 0.088 | -0.145 |  |
| PTMA (UniProt P06454) | 0.015 | 0.018 | 0.01 | -0.004 | 0.241 |
| PHF14 (UniProt O94880) | 0.048 | 0.025 | -0.038 | 0.019 |  |
| PFKFB2 (UniProt O60825) | 0.016 | 0.001 | 0.03 | -0.001 | -0.008 |
| PPP4R2 (UniProt Q9NY27) | 0.019 | 0.025 | -0.001 | -0.026 | -0.009 |
| PCBD2 (UniProt Q9H0N5) | -0.019 | 0.048 | 0.002 | -0.011 | -0.172 |
| PLK1 (UniProt P53350) | 0.033 | 0.042 | 0.052 | -0.026 | 0.084 |
| PDCD10 (UniProt Q9BUL8) | -0.005 | 0.02 | -0.013 | -0.042 | -0.064 |
| PRMT7 (UniProt Q9NVM4) | -0.002 | -0.029 | 0.009 | -0.039 | 0.014 |
| PPIL2 (UniProt Q13356) | 0.036 | 0.005 | 0.029 | 0.082 | 0.011 |
| PCBP3 (UniProt P57721) | -0.028 | 0.014 | -0.026 | 0.021 | 0 |
| PCBP2 isoform 8 (UniProt Q15366) | 0.098 | 0.065 | -0.038 | -0.044 | -0.101 |

| Target | log2 fold change [1] | log2 fold change [2] | log2 fold change [3] | log2 fold change [4] | log2 fold change [5] |
| --- | --- | --- | --- | --- | --- |
| PTS (UniProt Q03393) | -0.024 | -0.274 (active) | 0.032 | -0.093 | 0.022 |
| PIKFYVE (UniProt Q9Y2I7) | -0.005 | 0.007 | 0.016 | 0.054 | -0.03 |
| PLIN2 (UniProt Q99541) | -0.138 | 0.015 | 0.021 | -0.018 | 0.014 |
| PRIMPOL (UniProt Q96LW4) | 0.009 | 0.009 | -0.015 | -0.024 |  |
| POLD3 (UniProt Q15054) | -0.004 | 0.002 | 0.019 | 0 | 0.034 |
| PFKFB4 (UniProt Q16877) | -0.066 | 0.023 | 0.059 | -0.053 | -0.007 |
| PRKCA (UniProt P17252) | 0.01 | -0.012 | -0.061 | 0.021 | 0.089 |
| PRMT5 (UniProt O14744) | -0.01 | 0.031 | 0.006 | -0.013 | 0.002 |
| PCYT1B (UniProt Q9Y5K3) | -0.006 | 0.033 | -0.01 | -0.03 | -0.073 |
| PWP2 (UniProt Q15269) | -0.004 | -0.042 | -0.013 | -0.048 | 0.061 |
| POLD1 (UniProt P28340) | 0.026 | 0.003 | 0.011 | 0.03 | 0.042 |
| PRKCSH (UniProt K7ELL7) | 0.045 | -0.027 | -0.157 | -0.112 | -0.048 |
| PUM1 isoform 3 (UniProt Q14671) | -0.057 | 0.048 | 0.024 | -0.003 | 0.054 |
| PPM1H (UniProt Q9ULR3) | 0.011 | -0.023 | -0.008 | 0.062 | 0.05 |
| PRC1 (UniProt O43663) | 0.089 | 0.037 | 0.026 | 0.03 | 0.043 |
| PTK2B (UniProt Q14289) | -0.056 | -0.012 | -0.036 | -0.009 | -0.034 |
| PUF60 (UniProt Q9UHX1) | -0.017 | 0.006 | 0.004 | 0.028 | 0.059 |
| PPP2R5C isoform 4 (UniProt Q13362) | -0.057 | 0.003 | 0.021 | -0.103 | 0.021 |
| POLR2M (UniProt Q6EEV4) | 0.01 | 0.042 | -0.084 | 0.132 | 0.012 |
| PLXNB2 (UniProt O15031) | -0.034 | 0.037 | 0.014 | 0.004 | -0.024 |
| PIP4K2A (UniProt P48426) | -0.093 | -0.053 | -0.041 | -0.05 | -0.106 |
| PTK2 (UniProt Q05397) | 0.006 | -0.027 | -0.003 | 0.023 | -0.131 |
| PICALM (UniProt Q13492) | -0.014 | 0.027 | 0.016 | 0.005 | 0.007 |
| PKN1 isoform 2 (UniProt Q16512) | -0.003 | 0.017 | 0.023 | 0.029 | 0.022 |
| PTGR2 (UniProt Q8N8N7) | 0.009 | 0.039 | -0.003 | -0.048 | -0.004 |
| PYCR2 (UniProt Q96C36) | 0.007 | 0.036 | 0.013 | 0.004 | -0.054 |
| PHKG2 (UniProt P15735) | 0.039 | -0.038 | -0.037 | -0.002 | -0.022 |
